Data taken from PubChem BioAssay (Tox21).
Several values for one entry are separate records, joined by “and”; a condition that tells them apart may be missing. Equal entries are not always repeated. Inconclusive results are not listed. A call without a number means that no potency is given here. More than one record can exist for a structure, and the calls need not agree. Activity calls are given as the source filed them. Unless noted, the call rests on the fitted dose curve; in most records, active means well fitted curve in the direction sought with a large enough effect in the repeat runs; inconclusive means weak or mixed curves; inactive means no such curve, though single readings can be large; an effect the other way counts as inactive or inconclusive.

Experiments:
[1] = target: Thyrotropin receptor (Homo sapiens) (UniProt P16473); experiment: qHTS assay to identify small molecule antagonists of the thyroid stimulating hormone receptor (TSHR) signaling pathway (AID 1259385; calls by dose curve; further: nearly all actives have a fitted effect of over 20% in size)
Sequence of Thyrotropin receptor (Homo sapiens) (P16473 whole entry, looked up): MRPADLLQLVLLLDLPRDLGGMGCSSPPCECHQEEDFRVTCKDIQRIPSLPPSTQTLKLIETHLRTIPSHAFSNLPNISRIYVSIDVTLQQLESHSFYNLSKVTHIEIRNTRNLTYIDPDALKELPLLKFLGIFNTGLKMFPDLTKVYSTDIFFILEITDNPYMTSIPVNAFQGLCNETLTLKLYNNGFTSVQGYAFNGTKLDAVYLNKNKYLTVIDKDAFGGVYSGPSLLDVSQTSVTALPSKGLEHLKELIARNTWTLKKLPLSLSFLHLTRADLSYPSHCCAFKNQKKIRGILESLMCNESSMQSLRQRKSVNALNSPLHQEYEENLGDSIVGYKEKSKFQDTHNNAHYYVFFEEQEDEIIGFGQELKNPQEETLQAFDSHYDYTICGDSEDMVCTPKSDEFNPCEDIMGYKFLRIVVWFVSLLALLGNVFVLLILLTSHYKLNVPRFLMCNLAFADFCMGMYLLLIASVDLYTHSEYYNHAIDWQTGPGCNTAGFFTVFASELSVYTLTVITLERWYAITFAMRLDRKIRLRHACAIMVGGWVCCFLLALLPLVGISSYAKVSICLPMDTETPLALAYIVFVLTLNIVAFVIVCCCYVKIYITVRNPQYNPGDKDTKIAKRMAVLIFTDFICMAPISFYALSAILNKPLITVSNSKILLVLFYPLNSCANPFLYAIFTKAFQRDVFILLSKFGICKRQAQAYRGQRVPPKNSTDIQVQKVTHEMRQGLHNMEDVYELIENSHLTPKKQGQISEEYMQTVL
Method in brief: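 TSHR-HEK293 cells were plated and held 18 h at 37C/5% CO2, then given compound plus Ro20-1724 and stimulated with TSH at 1.5 ng/mL final. After 30 min at room temperature, cAMP was detected with cAMP-d2/anti-cAMP-cryptate (1 h) by fluorescence.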

[2] = qHTS assay to identify small molecule agonists of the estrogen receptor alpha (ER-alpha) signaling pathway in the presence of an antagonist - cell viability counter screen (AID 1259386); further: nearly all actives have a fitted effect of over 30% in size; further: potency means the concentration at half of the fitted maximal effect
Method in brief: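 Compounds tested at 15 concentrations for 22 h at 37C alongside 10.0nM (final) ICI-182,780 antagonist, in VM7Luc4E2 cells grown in phenol red-free, charcoal-stripped medium. Viability read by CellTiter-Fluor fluorescence after 1 h reagent incubation.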

[3] = target: Progesterone receptor (Homo sapiens) (UniProt P06401); experiment: qHTS assay to identify small molecule agonists of the progesterone receptor (PR) signaling pathway (AID 1346784; calls by dose curve; further: nearly all actives have a fitted effect of over 30% in size; further: potency means the concentration at half of the fitted maximal effect)
Sequence of Progesterone receptor (Homo sapiens) (P06401 whole entry, looked up): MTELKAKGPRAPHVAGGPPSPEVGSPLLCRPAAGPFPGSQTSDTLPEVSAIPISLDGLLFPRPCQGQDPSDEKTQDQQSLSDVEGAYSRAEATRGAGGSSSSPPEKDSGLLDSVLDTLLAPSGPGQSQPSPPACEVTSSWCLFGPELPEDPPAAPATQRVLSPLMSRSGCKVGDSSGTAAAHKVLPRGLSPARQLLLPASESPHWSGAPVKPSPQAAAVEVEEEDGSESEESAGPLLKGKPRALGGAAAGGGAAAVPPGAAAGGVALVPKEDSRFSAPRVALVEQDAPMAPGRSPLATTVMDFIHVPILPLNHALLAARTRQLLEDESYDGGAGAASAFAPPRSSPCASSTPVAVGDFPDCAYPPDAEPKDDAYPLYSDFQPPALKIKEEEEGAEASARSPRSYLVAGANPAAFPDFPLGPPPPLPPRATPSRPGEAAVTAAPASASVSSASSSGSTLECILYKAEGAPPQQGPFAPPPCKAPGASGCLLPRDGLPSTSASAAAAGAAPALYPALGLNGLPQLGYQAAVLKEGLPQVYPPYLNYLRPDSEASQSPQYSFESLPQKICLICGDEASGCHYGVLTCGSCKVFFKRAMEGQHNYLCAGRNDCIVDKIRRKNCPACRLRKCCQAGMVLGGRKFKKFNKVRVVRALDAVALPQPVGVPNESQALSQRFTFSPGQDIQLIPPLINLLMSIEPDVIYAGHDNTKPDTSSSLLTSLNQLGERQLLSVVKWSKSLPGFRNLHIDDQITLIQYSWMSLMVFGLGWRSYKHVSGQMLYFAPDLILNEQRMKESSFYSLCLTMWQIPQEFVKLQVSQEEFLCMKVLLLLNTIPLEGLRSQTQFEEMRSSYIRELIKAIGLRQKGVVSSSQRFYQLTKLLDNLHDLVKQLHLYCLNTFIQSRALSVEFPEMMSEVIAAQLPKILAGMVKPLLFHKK
Method in brief: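 Fluorescence from LiveBLAzer B/G FRET substrate cleavage (2 hr, RT) reported PR activation in PR-UAS-bla HEK 293T cells treated 16 hr at 37C/5% CO2 with compounds; medium contained 2% charcoal-stripped FBS.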

[4] = target: Progesterone receptor (Homo sapiens) (UniProt P06401); experiment: qHTS assay to identify small molecule antagonists of the progesterone receptor (PR) signaling pathway (AID 1346795; active means well fitted inhibition curve with a large enough effect in the signal ratio in the repeat runs, not every such curve was filed as active; the % refers to the signal ratio; further: potency means the concentration at half of the fitted maximal effect)
Method in brief: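 Fluorescence intensity measured 2 hr after adding beta-lactamase FRET substrate to PR-UAS-bla HEK293T cells that had been co-treated 16 hr with compound and 1 nM R5020 (final concentration) in 2% charcoal-stripped FBS.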

[5] = qHTS assay to identify small molecule antagonists of the progesterone receptor (PR) signaling pathway - cell viability counter screen (AID 1346798); further: series mostly up to about 92 µM; nearly all actives have a fitted effect of over 50% in size
Method in brief: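 CellTiter-Glo luminescence; PR-UAS-bla HEK293T, 3,000 cells/well; compound + R5020, 16 hr, 37C/5% CO2; 30 min RT before read.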

[6] = qHTS assay to identify small molecule agonists of the progesterone receptor (PR) signaling pathway - cell viability counter screen (AID 1346799; calls by dose curve; further: nearly all actives have a fitted effect of over 45% in size)
Method in brief: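 In parallel with the beta-lactamase readout, cytotoxicity toward PR-UAS-bla HEK293T cells was measured by CellTiter-Glo luminescence following 16 hr compound incubation in 2% charcoal-stripped FBS medium.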

[7] = qHTS assay to identify small molecule antagonists of the TGF-beta/Smad signaling pathway - cell viability counter screen (AID 1346824); further: nearly all actives have a fitted effect of over 50% in size
Method in brief: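 SBE-bla HEK 293T cells were plated overnight at 37 C, then given compounds in DMSO plus TGF-beta1 (added as 0.25 ng/mL solution) for 5 hr. After the bla read, CellTiter-Glo was added to the same wells and luminescence read after 30 min at room temperature.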

[8] = qHTS assay to identify small molecule agonists of the TGF-beta/Smad signaling pathway - cell viability counter screen (AID 1346829); further: top concentration of the series differs between compounds; nearly all actives have a fitted effect of over 45% in size
Method in brief: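 Same-well cytotoxicity: CellTiter-Glo added after the 2 hr room-temperature beta-lactamase substrate step, luminescence measured 30 min later; cells had 5 hr of compound at 37 C.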

[9] = qHTS assay to identify small molecule agonists of the TGF-beta/Smad signaling pathway (AID 1346859; active means well fitted activation curve with a large enough effect in the signal ratio in the repeat runs, not every such curve was filed as active; the % refers to the signal ratio; further: series mostly up to about 77 µM)
Method in brief: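 After overnight seeding, SBE-bla HEK 293T cells are dosed with compounds in DMSO and kept 5 hr at 37 C, 5% CO2. LiveBLAzer-type FRET substrate is then applied for 2 hr at room temperature.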

[10] = target: Thyrotropin-releasing hormone receptor (Homo sapiens) (UniProt P34981); experiment: qHTS assay to identify small molecule antagonists of the thyrotropin-releasing hormone receptor (TRHR) signaling pathway (AID 1346877; active means well fitted inhibition curve with a large enough effect in the repeat runs, not every such curve was filed as active; further: series mostly up to about 51 µM)
Sequence of Thyrotropin-releasing hormone receptor (Homo sapiens) (P34981 whole entry, looked up): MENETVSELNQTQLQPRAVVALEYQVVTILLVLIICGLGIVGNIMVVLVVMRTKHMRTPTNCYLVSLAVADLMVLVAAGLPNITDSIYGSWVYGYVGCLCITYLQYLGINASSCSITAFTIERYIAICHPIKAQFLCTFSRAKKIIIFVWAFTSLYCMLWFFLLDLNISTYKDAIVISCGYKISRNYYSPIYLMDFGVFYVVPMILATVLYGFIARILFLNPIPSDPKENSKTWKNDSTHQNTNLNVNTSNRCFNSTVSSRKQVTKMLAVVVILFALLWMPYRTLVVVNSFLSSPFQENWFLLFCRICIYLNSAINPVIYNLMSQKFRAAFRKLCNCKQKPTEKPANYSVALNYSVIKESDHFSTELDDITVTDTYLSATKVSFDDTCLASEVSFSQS
Method in brief: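 Antagonist mode: after a 5 min room-temperature compound exposure, cells were stimulated with 1 nM (final) TRH. Dye-loaded TRHR-HEK293 cells were used, and calcium-dependent fluorescence was followed for 3 min, with 15-point titrations run in triplicate.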

Structure (SMILES)	outcome [1]	Potency [2]	Potency [3]	Potency [4]	Potency [5]	Potency [6]	Potency [7]	Potency [8]	outcome [9]	Potency [10]
CCN(N=O)C(N)=O	inactive	inactive	inactive	inactive	inactive	inactive	inactive	inactive	inactive	inactive
Cc1cc(C)cc(C)c1	inactive	inactive	inactive	inactive	inactive	inactive	inactive	inactive		inactive
COc1ccc(C=O)cc1	inactive	inactive	inactive	inactive	inactive	inactive	inactive	inactive		
CCOP(=S)(OCC)O/N=C(\C#N)c1ccccc1	inactive	inactive	inactive	13.3 µM (active)	inactive	inactive	inactive	inactive	inactive	
CC(O)CCO (configuration not stated)	inactive	inactive	inactive	inactive	inactive	inactive	inactive	inactive		
CNC(=O)N(C)c1nnc(C(C)(C)C)s1	inactive	inactive	inactive	inactive	inactive	inactive	inactive	inactive	inactive	
N#CC(Br)Br	inactive	inactive	inactive	inactive	inactive	inactive	inactive	inactive	inactive	
NCc1cccnc1	inactive	inactive	inactive	inactive	inactive	inactive	inactive	inactive	inactive	
O=[N+]([O-])c1cccc2ccccc12	inactive	inactive	inactive	inactive	inactive	inactive	inactive	inactive		inactive
Nn1cnnc1	inactive	inactive	inactive	inactive	inactive	inactive	inactive	inactive	inactive	inactive
Oc1cc(Cl)c(Cl)cc1Cl	inactive	inactive	inactive	60.6 µM (active) and inactive and 54.5 µM (active)	inactive		inactive	inactive		inactive
N#CCCCl	inactive	inactive	inactive	inactive	inactive	inactive	inactive	inactive	inactive	
CCOc1cc(C=O)ccc1O	inactive	inactive	inactive	inactive	inactive	inactive	inactive	inactive	inactive	inactive
OCC(O)CO	inactive	inactive	inactive	inactive	inactive	inactive	inactive	inactive	inactive	
C1=Cc2cccc3cccc1c23	inactive	inactive	60.1 µM (active) and inactive	inactive	inactive	inactive	inactive	inactive	inactive	inactive
Nc1ccncc1	inactive	inactive	inactive	inactive	inactive	inactive	inactive	inactive	inactive	inactive
c1ccc(N=Nc2ccccc2)cc1	inactive	inactive	inactive	inactive	inactive	inactive	inactive	inactive	inactive	inactive
Oc1ccc(-c2ccccc2)cc1	inactive	inactive	inactive	15.4 µM (active)	inactive	inactive	inactive	inactive	inactive	
CC(C)N(C(=O)SCC(Cl)=C(Cl)Cl)C(C)C	inactive	inactive	inactive	inactive	inactive	inactive	inactive	inactive	inactive	
O=C(CCl)c1ccccc1	inactive	inactive	inactive	inactive	inactive	inactive	inactive	inactive	inactive	
S=C1NCCN1	inactive	inactive	inactive	inactive	inactive	inactive	inactive	inactive		
COC(=O)c1sccc1S(=O)(=O)NC(=O)Nc1nc(C)nc(OC)n1	inactive	inactive	inactive	inactive	inactive	inactive	inactive	inactive	inactive	inactive
NC(=S)Nc1ccccc1	inactive	inactive	inactive	inactive	inactive	inactive	inactive	inactive	inactive	inactive
Nc1ccc(-c2ccccc2)cc1	inactive	inactive	inactive	1.99 µM (active)	inactive	inactive	inactive	inactive	inactive	inactive
O=C(NC(=O)c1c(F)cccc1F)Nc1ccc(Cl)cc1	inactive	inactive	inactive	inactive	inactive	inactive	inactive	inactive	inactive	

Structure (SMILES)	outcome [1]	Potency [2]	Potency [3]	Potency [4]	Potency [5]	Potency [6]	Potency [7]	Potency [8]	outcome [9]	Potency [10]
CCN(CC)C(=O)/C(Cl)=C(\C)OP(=O)(OC)OC	inactive	inactive	inactive	inactive	inactive	inactive	inactive	inactive		
Cc1cc(Cl)ccc1OCCCC(=O)O	inactive	inactive	inactive	inactive	inactive	inactive	inactive	inactive		inactive
CN(C)C(=O)Nc1ccc(Cl)cc1	inactive	inactive	inactive	inactive	inactive	inactive	inactive	inactive	inactive	
c1nc[nH]n1	inactive	inactive	inactive	inactive	inactive	inactive	inactive	inactive		
COP(=O)(OC)OC	inactive	inactive	inactive	inactive	inactive	inactive	inactive	inactive		
CCC(C)c1cc([N+](=O)[O-])cc([N+](=O)[O-])c1O (configuration not stated)	inactive	inactive and 24.3 µM (active)	inactive	inactive	inactive	inactive	inactive	inactive	inactive	
CCCCN(CCCC)N=O	inactive	inactive	inactive	inactive	inactive	inactive	inactive	inactive	inactive	
C=CCc1ccc(OC)cc1	inactive	inactive	inactive	inactive	inactive	inactive	inactive	inactive		
Nc1cccnc1	inactive	inactive	inactive	inactive	inactive	inactive	inactive	inactive		inactive
COc1ccc(C(CN(C)C)C2(O)CCCCC2)cc1 (configuration not stated)	inactive	inactive	inactive	inactive		inactive	inactive	inactive		
CCCCCCCCCCCOC(=O)c1ccccc1C(=O)OCCCCCCCCCCC	inactive	inactive	inactive	inactive	inactive	inactive	inactive	inactive	inactive	
CCN(CC)N=O	inactive	inactive	inactive	inactive	inactive	inactive	inactive	inactive		inactive
CCC(C)(C)c1ccc(O)cc1	inactive	inactive	inactive	inactive	inactive	inactive	inactive	inactive		
C=CC(=O)OCCO	inactive	inactive	inactive	inactive		inactive	inactive	inactive	inactive	inactive
O=P(O)(O)CCCl	inactive	inactive	inactive	inactive		inactive	inactive	inactive	inactive	inactive
O=C1C=CC(=O)C=C1	inactive	inactive	inactive	inactive		inactive	inactive	inactive	inactive	inactive
C=C(C)[C@H]1Cc2c(ccc3c2O[C@@H]2COc4cc(OC)c(OC)cc4[C@@H]2C3=O)O1	inactive	2.77 µM (active) and 96.9 nM (active) and 188 nM (active)	inactive	19.6 µM (active) and 9.69 µM (active) and 11.9 µM (active)				inactive	inactive	
ClC1C(Cl)C(Cl)C(Cl)C(Cl)C1Cl (configuration not stated)	inactive	inactive	inactive	inactive		inactive	inactive	inactive	inactive	inactive
NNC(=S)NN	inactive	inactive	inactive	62.8 µM (active) and 54.5 µM (active)		inactive	inactive	inactive		
N#Cc1cc(Br)c(O)c(Br)c1	inactive	inactive	inactive	inactive			inactive	inactive	inactive	inactive
C=CCc1ccc2c(c1)OCO2	inactive	inactive	inactive	inactive		inactive	inactive	inactive	inactive	
CCC(C)(c1ccc(O)cc1)c1ccc(O)cc1	inactive	inactive	inactive	4.32 µM (active)			inactive	inactive	inactive	
N[C@@H](Cc1ccc(N(CCCl)CCCl)cc1)C(=O)O	inactive	inactive	inactive	inactive		inactive	inactive	inactive	inactive	inactive
O=C(O)C(F)(F)C(F)(F)C(F)(F)C(F)(F)C(F)(F)C(F)(F)C(F)(F)F	inactive	inactive	inactive	inactive			inactive	inactive	inactive	inactive
Cc1ccccc1[N+](=O)[O-]	inactive	inactive	inactive	inactive		inactive	inactive	inactive	inactive	
